Experimental data from PubChem BioAssay AID743279 (National Center for Advancing Translational Sciences (NCATS), 2014).
The campaign covered roughly 360,000 compounds. About 17,000 (4.7%) were called active. About 5% were inconclusive and are not listed. No stated cut-off is given here; in the data, active means activity change below about -50%; inconclusive means mostly about -30% to -49%; inactive means weaker than that. Only a selection was taken, and actives are over-represented in it overall.

Assay: qHTS for Inhibitors of Inflammasome Signaling: IL-1-beta AlphaLISA Primary Screen
Settings: THP-1 LPS/ATP IL-1B secretion, 16 h; at 57.5 µM, hits give low values
Outline: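 Secreted IL-1B measured by AlphaLISA bead assay after 16 h compound exposure of THP-1 cells; compounds (final up to 57.5 uM) added 1 h before LPS (250 ng/mL) and ATP (1.25 mM) stimulation; lower signal means less secretion.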
On the % scale 0 is the no-effect control and ±100 the full control effect.

Activity change, inactive:
COc1ccc(C)cc1NC(=O)CSc1cccc[n+]1[O-] 0.963%
CC1CCCCN1CCCNC(=O)Cn1ncc2c([nH]c3ccccc32)c1=O (stereo not drawn) 14.3%
OCCC#Cc1ccc(N2C(c3ccsc3)=Cc3ccc(F)cc3C2c2c[nH]c3ccccc23)cc1 (stereo not drawn) -15.9%
O=C(Nc1ccc(S(=O)(=O)N2CCOCC2)cc1)C1CCN(S(=O)(=O)c2ccc(Cl)cc2)CC1 -6.97%
COc1c(F)c(F)c(-c2csc(N)n2)c(F)c1F -14.1%
CN(CC(=O)NCCc1ccc(F)cc1)CC(=O)Nc1ccc(F)c(F)c1F -12.2%
CCC(=O)OCc1c(C(F)(F)F)nn(C)c1Oc1cccc(C(F)(F)F)c1 2.89%
CCOC(=O)CSc1nncc2ccc(OC)c(OC)c12 -8.55%
CCCCCCN1CCN(C2CN(Cc3cn(Cc4ccc(F)cc4)nn3)S(=O)(=O)C2)CC1 (stereo not drawn) 18.3%
CCCCNC(=O)c1nc(C2CCN(S(=O)(=O)c3ccc(F)c(F)c3)CC2)oc1-c1cccc(C(F)(F)F)c1 11.8%
COc1ccc(C(CNC(=O)COc2ccc([N+](=O)[O-])cc2)N2CCCCC2)cc1 (stereo not drawn) -22.1%
CC(C)c1ccc(NC(=S)NNc2ccc(Cl)c(C(=O)O)c2)cc1 20.7%
Cc1ccc([C@H]2C[C@H](O)[C@@H](n3cc(COC(=O)c4ccccc4)nn3)CN2CC2CCCCC2)cc1 -1.43%
CCOC(=O)c1[nH]ncc1CN1CCCC(C(=O)c2ccc(OC)cc2C)C1 (stereo not drawn) 0%
O=C(c1cccs1)N1C[C@H](n2cc(C3CC3)nn2)[C@@H](O)C[C@@H]1c1ccccc1 0.261%
CCOC(=O)CNC(=O)CSc1ncccc1-c1nc2ccccc2[nH]1 16.2%
Cc1nc2ccccc2c(-c2ccccc2)c1C(=O)c1ccccc1 29.5%
CCc1nnc(NC(=O)c2ccco2)s1 10%
COc1ccc(CCNC(=O)Nc2ccc3c(c2)c(=O)n(C)n3C)cc1OC -16.8%
CCc1nc2ccc(C(=O)NC3CCN(Cc4ccccc4)CC3)cn2c1N(CC)CCOC -7.01%
CCc1nnc(NC(=O)CCC(=O)N2CCN(c3cc(C)ccc3C)CC2)s1 36.3%
CSc1ccc(CN2CCC2(C)C(=O)NCc2ccccc2Br)cc1 (stereo not drawn) 35.5%
COCCn1cnc2c1c(=O)n(CC(=O)NN)c(=O)n2Cc1ccccc1 0.195%
c1cnc(NC2C3CC4CC(C3)CC2C4)nc1 (stereo not drawn) 16.6%
CCCCn1nnnc1C(c1cccc(OC)c1OC)N1CCN(C/C=C/c2ccccc2)CC1 (stereo not drawn) -23.9%
CC1(C(=O)Nc2cccnc2)Cc2c(-c3ccccc3)ccnc2O1 (stereo not drawn) -18%
C[C@H](CO)N1C[C@H](C)[C@@H](CN(C)S(=O)(=O)c2ccc(F)cc2)OCc2cnnn2CCCC1=O -17.7%
COC(=O)[C@@]1(Cc2ccc(F)cc2)[C@H]2c3cc(C(=O)N(C)C)n(CCc4c[nH]c5ccc(OC)cc45)c3C[C@H]2CN1C(=O)c1ccccc1 -25.7%
c1ccc(Cc2c(-c3ccco3)nc3c4ccccc4ccn23)cc1 -21.7%
O=C(CCNS(=O)(=O)c1ccc(Br)cc1)NCC1CCCO1 (stereo not drawn) -2.41%
COc1cccc(/C=C/C(=O)OCC(=O)N2CCCc3ccccc32)c1 -0.538%
CSc1nnc2c(n1)OC(c1cn(C)c3ccccc13)N(C(C)=O)c1ccccc1-2 (stereo not drawn) 0.333%
O=C(/C=C/c1ccco1)NC(=S)Nc1ccccc1Br -18.4%
COC(=O)c1ccccc1Sc1c(/C=N/OCc2ccc(Cl)cc2)c(C(F)(F)F)nn1C 20.2%
CC(C)c1cccc(C(C)C)c1Nc1cn[nH]c1 -1.8%
CCCCCNC(=O)C(c1ccc(OC)cc1)n1c(=O)c(-c2ccccc2)nc2ccccc21 (stereo not drawn) -10.4%
COCc1cccc(-c2csc(C(O)c3ccc(F)cc3)n2)c1 (stereo not drawn) -9.62%
C/C(=N\OCC(=O)O)c1ccc(Cl)cc1 0%
COCCCNCC(=O)Nc1sc(C)c(C)c1C(=O)OC 0.516%
COc1ccc(NC(=O)CN2C(=O)NC(C)(c3ccccc3)C2=O)cn1 (stereo not drawn) 12.7%
Cc1cc(C(C)(C)C)cc(S(=O)(=O)Nc2ccc(C(=O)O)cc2)c1C 0%
COc1cc(CNc2ncnc3c2ncn3[C@H]2CN(Cc3cccs3)C[C@@H](CO)O2)cc(OC)c1OC 0.705%
Cc1cc(Br)cn2c(Cc3ccccc3C(F)(F)F)c(-c3ccc(Cl)cc3)nc12 25.9%
CCCc1nc2ccccc2n1C(C)C(=O)NC(C)(C)C (stereo not drawn) 29%
Cc1ccccc1NC(=O)CSC(=O)c1ccccc1 22.2%
Cc1cccc(CN2CCN(C3CN(Cc4cn(Cc5ccccc5F)nn4)S(=O)(=O)C3)CC2)c1 (stereo not drawn) 4.26%

Activity change, active:
COc1ccc(-c2cc(C(=O)Nc3ccccc3O)c3ccccc3n2)cc1 -84.2%
CNc1ccc(SC#N)cc1 -70.1%
COc1cc(SC#N)ccc1N=Cc1c(C)[nH]n(-c2ccc(C)cc2)c1=O -83.8%
Cc1nc(N2CCN(c3ccccn3)CC2)c2c(C)c(C(=O)Nc3ccc(F)cc3)sc2n1 -76.8%
CCn1cc(C(=O)NCCCN2CCCCCC2)c(=O)c2cc(S(=O)(=O)N3CCc4ccccc4C3)ccc21 -60.8%
O=C(C1=C[C@H](c2ccc(C(F)(F)F)cc2)C[C@H](OCc2ccc(CO)cc2)O1)N1CCN(Cc2ccccc2)CC1 -80.4%
CN(C)c1ccc(/C=N/NC(=O)c2ccc(Cn3cc(Br)cn3)o2)cc1 -53%
CN(C(=O)CCN1C(=O)/C(=C/c2ccccc2F)SC1=S)C1CCS(=O)(=O)C1 (stereo not drawn) -99.1%
CCCCc1c(-c2ccc(Cl)cc2)ncn1CCc1ccccc1OC -109%
Nc1c(C(=O)c2cccs2)sc2nsc(SCCN3CCCCC3)c12 -95.7%
CN1CCN(Cc2c(O)ccc3c2oc(=O)c2ccccc23)CC1 -65.7%
CN(C)c1ccc(/C=C/C(=O)c2ccc(C(C)(C)C)cc2)cc1[N+](=O)[O-] -95.8%
